# Assay results: PMC11062922 (Nature Chemical Biology, 2023)
# Where two headings read alike, the source gives them in different places.
# Columns and labels:
# Set-up in all cases: species or system human, MV4-11 + K-562 + COLO205 + SK-N-BE2 + OVCAR-8
# DJA1 = tested on: T1, DJA1; conditions: read-out: apparent Kd, n = 1
# T1 construct: gene DNAJA1
# PRKD2 = conditions: read-out: apparent Kd; compound concentrations:100 nM and 1000 nM (sheet 'Samples'); n = 1
# PRKD3 = conditions: read-out: apparent Kd; compound concentrations:100 nM and 1000 nM (sheet 'Samples'); n = 1
# MAP2K1 = conditions: read-out: apparent Kd; compound concentrations:100 nM and 1000 nM (sheet 'Samples'); n = 1
# PIM2 = conditions: read-out: apparent Kd; compound concentrations:100 nM and 1000 nM (sheet 'Samples'); n = 1
# STK26 = conditions: read-out: apparent Kd; compound concentrations:100 nM and 1000 nM (sheet 'Samples'); n = 1
# DHCR24 = conditions: read-out: apparent Kd, compound concentrations: 100 nM and 1000 nM (sheet 'Samples'), n = 1
# NQO1 = conditions: read-out: apparent Kd; compound concentrations: 100 nM and 1000 nM (sheet 'Samples'), CATDS: 0.149856517044136; n = 1
# PLK1 = conditions: read-out: apparent Kd; compound concentrations: 100 nM and 1000 nM (sheet 'Samples'), CATDS: 0.13672731586716499; n = 1
# RIPK2 = conditions: read-out: apparent Kd; compound concentrations: 100 nM and 1000 nM (sheet 'Samples'), CATDS: 0.97549436112996002; n = 1
# RIPK3 = conditions: read-out: apparent Kd; compound concentrations: 100 nM and 1000 nM (sheet 'Samples'), CATDS: 0.14106558052959201; n = 1
# TP53RK = conditions: read-out: apparent Kd; compound concentrations: 100 nM and 1000 nM (sheet 'Samples'), CATDS: 0.13630649736476699; n = 1
# DDR2 = conditions: read-out: apparent Kd; compound concentrations:100 nM and 1000 nM (sheet 'Samples'); n = 1
# PDGFRB = conditions: read-out: apparent Kd; compound concentrations:100 nM and 1000 nM (sheet 'Samples'); n = 1
# EGFR = conditions: read-out: apparent Kd; compound concentrations: 100 nM and 1000 nM (sheet 'Samples'), CATDS: 1; n = 1
# PTK6 = conditions: read-out: apparent Kd; compound concentrations: 100 nM and 1000 nM (sheet 'Samples'), CATDS: 0.387863257787184; n = 1
# TNK2 = conditions: read-out: apparent Kd; compound concentrations: 100 nM and 1000 nM (sheet 'Samples'), CATDS: 0.62096450214514598; n = 1
# PIK3C3 = conditions: read-out: apparent Kd; compound concentrations: 100 nM and 1000 nM (sheet 'Samples'), CATDS: 0.180657848529719; n = 1
# PIK3CA = conditions: read-out: apparent Kd; compound concentrations: 100 nM and 1000 nM (sheet 'Samples'), CATDS: 0.62004014167069399; n = 1
# STK16 = conditions: read-out: apparent Kd; compound concentrations: 100 nM and 1000 nM (sheet 'Samples'), CATDS: 0.16232458546683101; n = 1
# STK4 = conditions: read-out: apparent Kd; compound concentrations: 100 nM and 1000 nM (sheet 'Samples'), CATDS: 0.1689879657386; n = 1
# EIF5B = conditions: read-out: apparent Kd; compound concentrations: 100 nM and 1000 nM (sheet 'Samples'), CATDS: 0.317916944834297; n = 1
# TOP2B = conditions: read-out: apparent Kd; compound concentrations: 100 nM and 1000 nM (sheet 'Samples'), CATDS: 0.32838798877743502; n = 1
# DDR1 = conditions: read-out: apparent Kd; compound concentrations:100 nM and 1000 nM (sheet 'Samples'); n = 1
# RET = conditions: read-out: apparent Kd; compound concentrations:100 nM and 1000 nM (sheet 'Samples'); n = 1
# MAPK14 = conditions: read-out: apparent Kd; compound concentrations:100 nM and 1000 nM (sheet 'Samples'); n = 1
# MAPKAPK2 = conditions: read-out: apparent Kd; compound concentrations:100 nM and 1000 nM (sheet 'Samples'); n = 1
# PIK3CD = conditions: read-out: apparent Kd, n = 1
# TTN = conditions: read-out: apparent Kd; compound concentrations: 100 nM and 1000 nM (sheet 'Samples'), CATDS: 0.51725800618074103; n = 1
# DYRK1A = conditions: read-out: apparent Kd; compound concentrations:100 nM and 1000 nM (sheet 'Samples'); n = 1
# EIF2AK1 = conditions: read-out: apparent Kd; compound concentrations:100 nM and 1000 nM (sheet 'Samples'); n = 1
# IRAK3 = conditions: read-out: apparent Kd; compound concentrations:100 nM and 1000 nM (sheet 'Samples'); n = 1
# OPA1 = conditions: read-out: apparent Kd; compound concentrations:100 nM and 1000 nM (sheet 'Samples'); n = 1
# TGFBR1 = conditions: read-out: apparent Kd; compound concentrations:100 nM and 1000 nM (sheet 'Samples'); n = 1
# [1] = compound concentrations:100 nM and 1000 nM (sheet 'Samples')
# [2] = compound concentrations: 100 nM and 1000 nM (sheet 'Samples'), CATDS: 1
compound,measurement,setting,value
Cc1cccc(-c2nc(Nc3ccc4ncsc4c3)c3ccccc3n2)n1 [GW867588X],potency estimated from few doses,DJA1; [1],0.134 µM
same,potency estimated from few doses,PRKD2,0.0375 µM
same,potency estimated from few doses,PRKD3,0.0748 µM
O=C1NC(=O)C(c2ccccc2)=C1Nc1cccc(O)c1 [SB-390534],potency estimated from few doses,DJA1; [1],1.35 µM
same,potency estimated from few doses,MAP2K1,1.51 µM
same,potency estimated from few doses,PIM2,2.12 µM
same,potency estimated from few doses,STK26,1.58 µM
CC(C)(C)S(=O)(=O)c1ccc2nccc(Nc3n[nH]c4ccc(F)cc34)c2c1 [GSK583],potency estimated from few doses,DHCR24; CATDS: 0.15237648069571999,1.41 µM
same,potency estimated from few doses,NQO1,1.48 µM
same,potency estimated from few doses,PLK1,1.91 µM
same,potency estimated from few doses,RIPK2,0.0042 µM
same,potency estimated from few doses,RIPK3,1.75 µM
same,potency estimated from few doses,TP53RK,1.93 µM
O=C(Nc1ccccc1)Nc1cccc(Oc2ccc3nccn3n2)c1 [TPKI-39],potency estimated from few doses,DDR2,0.732 µM
same,potency estimated from few doses,PDGFRB,0.853 µM
CS(=O)(=O)CCNCc1ccc(-c2ccc3ncnc(Nc4ccc(OCc5ccccc5)cc4)c3c2)o1.Cl [GW458787A],potency estimated from few doses,EGFR,0.0342 µM
COc1cc(N2CCN(C)CC2)ccc1Nc1ncc2c(n1)N(C)c1ccccc1C(=O)N2 [XMD8-87],potency estimated from few doses,"DJA1; compound concentrations: 100 nM and 1000 nM (sheet 'Samples'), CATDS: 0.207840847551445",1.71 µM
same,potency estimated from few doses,PTK6,0.123 µM
same,potency estimated from few doses,TNK2,0.0475 µM
COc1ccc(NC(=O)c2ccoc2)cc1-c1ccc(C(=O)NCC2CC2)cc1 [GW810437X],potency estimated from few doses,"DJA1; compound concentrations: 100 nM and 1000 nM (sheet 'Samples'), CATDS: 0.17319621372560801",1.72 µM
same,potency estimated from few doses,PIK3C3,1.53 µM
same,potency estimated from few doses,PIK3CA,0.147 µM
same,potency estimated from few doses,STK16,2.06 µM
same,potency estimated from few doses,STK4,1.83 µM
Cc1ccc(NC(=O)Nc2ccc(Cl)cc2)cc1-c1ccc(C(=O)Nc2ccncc2)cc1 [GSK1398472A],potency estimated from few doses,DHCR24; CATDS: 0.35595473001681699,1.5 µM
same,potency estimated from few doses,EIF5B,1.88 µM
same,potency estimated from few doses,TOP2B,1.75 µM
COC(=O)Nc1nc2ccc(Oc3ccc(NC(=O)Nc4cc(C(F)(F)F)ccc4F)cc3)cc2[nH]1.Cl [GW654607A],potency estimated from few doses,DDR1,2.14 µM
same,potency estimated from few doses,RET,0.64 µM
COc1cccc(NC(=O)NC2CCN(c3ccnc(Nc4ccc(F)cc4)n3)C2)c1 (stereo not drawn) [GSK1379721A],potency estimated from few doses,DJA1; [2],1.34 µM
Cl.Oc1ccc(-c2nc(-c3ccccc3)[nH]c2-c2ccncc2)cc1 [SB-428218-A],potency estimated from few doses,DJA1; [2],0.108 µM
CCN1CCN(Cc2ccc(C(=O)Nc3ccc(C)c(Oc4ccc5c(c4)CC(=O)N5)c3)cc2C(F)(F)F)CC1.Cl.Cl [DDR1-in-1],potency estimated from few doses,DDR1,0.363 µM
same,potency estimated from few doses,MAPK14,0.958 µM
same,potency estimated from few doses,MAPKAPK2,0.858 µM
Nc1nccc2scc(-c3ccc4c(c3)CCN4C(=O)Cc3cc(F)ccc3F)c12 [GSK2587663A],potency estimated from few doses,"DJA1; compound concentrations: 100 nM and 1000 nM (sheet 'Samples'), CATDS: 0.21507760056604699",1.09 µM
same,potency estimated from few doses,"PIK3CD; compound concentrations: 100 nM and 1000 nM (sheet 'Samples'), CATDS: 0.41369424364853202",0.127 µM
same,potency estimated from few doses,TTN,0.0832 µM
O=C(O)C(F)(F)F.O=C(O[C@H]1CN[C@H](C#Cc2cc3ncnc(Nc4ccc5c(ccn5Cc5cc(F)ccc5F)c4)c3s2)C1)N1CCOCC1 [GSK259178A],potency estimated from few doses,EGFR,0.277 µM
COc1ccc(-c2oc3ncnc(N)c3c2-c2ccc(OC)cc2)cc1 [SB-589132],potency estimated from few doses,DYRK1A,1.95 µM
same,potency estimated from few doses,EIF2AK1,2.27 µM
same,potency estimated from few doses,IRAK3,1.12 µM
same,potency estimated from few doses,OPA1,1.86 µM
same,potency estimated from few doses,PIK3CD; [1],0.151 µM
Clc1ccc(-c2cc(-c3c[nH]nc3-c3ccccn3)ccn2)cc1 [GW681251X],potency estimated from few doses,DJA1; [1],0.843 µM
same,potency estimated from few doses,TGFBR1,0.856 µM
